# Compounds with a hit are over-represented: about 17% of the library has one in this group of screens.
# HT1080 IDH1KD tx: toxicity to HT-1080 IDH1 knockdown cells (counter line); HT-1080 IDH1 knockdown viability, ATP luminescence, 48 h; 2% of 360,000 active; AID 686971; Potency, µM (doses to about 46.1 µM), without a hit: at the top dose activity, negative = toxicity, hits mostly cytotoxic;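 note: 0% = DMSO wells and -100% = cell-free medium wells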
#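 After a 2 h attachment period, IDH1KD HT-1080 cells took pin-transferred compound for 48 h at 37 °C; ATP-based luminescence after 10 min room-temperature reagent incubation reported viability.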
# DT40 TDP1 CPT: growth inhibition of DT40 Tdp1-/-;hTDP1 cells with camptothecin (screen for TDP1 inhibitors) | chicken DT40 Tdp1-/-;hTDP1 cells + 20 nM CPT, ATP luminescence, 48 h | Potency, µM (doses to about 46.2 µM), for inactives: at the top dose activity change, negative = growth inhibition, most hits filed as inhibitors | 12% of 420,000 active; note: % is set by controls: 0 for no effect and ±100 for the full control effect; nearly all actives have a fitted effect of over 55% in size
#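 Chicken DT40 Tdp1-/- cells stably complemented with human TDP1 were seeded at 400 cells/well in medium containing 20 nM camptothecin, exposed to pin-transferred compounds, and grown at 37 °C for at least 48 hr. Viability was read as ATP luminescence.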
# HepG2 tox: kills HepG2 cells in TGF-b inhibitor counter-screen | 0.76% of 410,000 active | HepG2 CAGA-GFP viability, ATP luminescence, 18 h | Potency, µM (top dose mostly 46.1 µM), for the others: at the highest dose activity change, negative = cytotoxicity, usual class: cytotoxic
#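 CellTiter-Glo luminescence gave cytotoxicity after 18 hours at 37 degrees C. The cells were HepG2 CAGA-GFP in 1% FBS DMEM, stimulated with 500 pg/mL TGF-beta after compound addition. %Activity was normalised to no-cell wells (complete cell-killing) and DMSO (no toxicity), and curves were fitted and classified.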
# TGFb SMAD3 inh: inhibitors of TGF-b signaling. HepG2 CAGA-GFP TGF-b/SMAD3 reporter, GFP fluorescence, 18 h; TGF-beta stimulated, 500 pg/mL final. 1.2% of 410,000 active. AID 588855. Potency, µM (series often up to 46.1 µM), inactives show at the top dose activity, negative = inhibition, hits mostly inhibitors; note: % is set by controls: 0 for no effect and ±100 for the full control effect; nearly all actives have a fitted effect of over 65% in size
#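 HEPG2 CAGA-GFP, 1000 cells/well; 2 h settle, 37 C; cpd via pin tool; TGF-b 500 pg/mL final; 18 h, 37 C; GFP imaging ex488/em500-530; %Activity normalised to -TGF-b and +DMSO controls; CRC fit, curve class.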
# HT1080NT lethal: kills 2HG-producing HT-1080-NT fibrosarcoma cells. 1.6% of 360,000 active. HT-1080-NT fibrosarcoma viability, CellTiter-Glo ATP luminescence, 48 h. AID 686970. Potency, µM (titrated, usually from 46.1 µM), for the others: at the top dose activity, negative = less viability, most hits filed as cytotoxic;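 note: NT is the 2HG producing partner of a matched IDH1 knockdown line; 0% = DMSO-treated cells and -100% = media-only wells without cells; nearly all actives have a fitted effect of over 55% in size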
#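 Compounds were tested in concentration-response format on HT-1080-NT cells for 48 hours at 37 degrees C. Cell viability came from CellTiter-Glo luminescence; curves were classified by r2, response magnitude and activity.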
# TDP1 cell noCPT: qHTS for Inhibitors of human tyrosyl-DNA phosphodiesterase 1 (TDP1): qHTS in cells in absence of CPT. DT40 Tdp1-/- hTDP1 cells, no CPT, ATP luminescence, 48 h. Potency, µM (series often up to 46.2 µM), for the others: at the top dose activity change, negative = growth inhibition, hits mostly inhibitors. 15% of 420,000 active. AID 686978, 2013; note: % is set by controls: 0 for no effect and ±100 for the full control effect; nearly all actives have a fitted effect of over 55% in size
#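 DT40 Tdp1-/-;hTDP1 cells, no CPT (DMSO vehicle only), 400 cells/well; compounds pin-transferred; ≥48 hr, 37 °C; CellTiter-Glo 30 min RT dark, luminescence read.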
# * = called active by the depositor; ? = inconclusive; · = no result shown. Calls come from the whole dose curve; as a rule, active = well fitted curve in the direction sought with a large enough effect; inconclusive = small, poorly fitted or top-dose-only effect, or another doubt; inactive = no such curve, though single readings can be large; an effect the other way counts as inactive or inconclusive. Potency is the fitted concentration of half-maximal effect.
SMILES,HT1080 IDH1KD tx,DT40 TDP1 CPT,HepG2 tox,TGFb SMAD3 inh,HT1080NT lethal,TDP1 cell noCPT
CCc1cccc(CC)c1NC(=O)c1ccc2c(c1)CCN2S(=O)(=O)c1ccccc1,·,0%,0%,-1%,·,0%
Cc1onc(NC(=O)c2ccc(Cl)cc2Cl)c1Br,-6%,?,-19%,-23%,18%,10µM*
O=C1Cc2ccccc2Sc2ccccc21,-2%,-20%,-5%,18%,-2%,?
CCc1nc2c(OCc3ccc(C(F)(F)F)cc3)cccn2c1N(C)C(=O)c1ccco1,-18%,?,-8%,?,0%,?
CSc1ccc(/C=C/c2ccnc3ccccc23)cc1,·,8%,7%,-4%,·,-5%
Oc1c(Cl)cc(Cl)cc1/C=C/c1ccc2cccc(O)c2n1,?,?,-38%,?,?,?
COC(=O)[C@@]12C[C@@H](CC(=O)NCC3CCCCC3)C(=O)N(Cc3cccc4ccccc34)C1=CCC(C)(C)C2,24%,21µM*,·,·,10%,16µM*
O=C(CCCN1CCN2CCCC2C1)c1ccc(F)cc1 (stereo not drawn),·,11%,·,·,·,-27%
COc1ccc(OC)c(NC(=O)CCCOc2cc(=O)n(C)c3ccccc23)c1,·,?,-17%,-8%,·,?
COc1cc(C2=NOC(C(=O)NCc3ccco3)C2)cc(OC)c1OC (stereo not drawn),·,4.1µM*,-6%,24%,·,3.3µM*
O=[N+]([O-])c1cc(/C=N/NC(=S)Nc2ccccc2Cl)ccc1Cl,?,?,-59%,-28%,?,12µM*
CCOc1ccc(CCNC(=O)NCc2noc3ccc(C)cc23)cc1,·,-24%,-22%,-17%,·,?
Cc1ccc(-c2nnc(Nc3cccc(O)c3)c3ccccc23)cc1S(=O)(=O)N1CCOCC1,·,?,14%,?,·,12µM*
Cc1ccc(NC(=O)C2CCN(S(=O)(=O)c3ccc4c(c3)NC(=O)C(C)S4)CC2)c(Cl)c1 (stereo not drawn),?,13µM*,-22%,?,-26%,21µM*
Cc1noc(C)c1COc1ccc(C(=O)N2CCN(c3ccccc3O)CC2)cc1,-1%,?,-20%,2%,2%,16µM*
CC(C)c1ccc(NC(=O)C2Cc3c(-c4ccccc4Oc4ccccc4)ccnc3O2)cc1 (stereo not drawn),?,?,-37%,-26%,-18%,?
CCn1nc(C)cc1C(=O)N1CCCC(C(=O)c2ccccc2SC)C1 (stereo not drawn),-1%,16µM*,-1%,-13%,-20%,18µM*
COc1ccc(S(=O)(=O)c2c(O)c3ccc(C(=O)Nc4cccc(F)c4)cc3[nH]c2=O)cc1,13%,6%,-4%,4%,-1%,-3%
O=C(NC(=S)Nc1ccc(N2CCCCC2)c(Cl)c1)c1cccs1,4%,7.3µM*,-29%,?,5%,5.8µM*
CCOC(=O)N1CCC(N(CCCOC)C(=O)Nc2cccc(OC)c2)CC1,4%,?,-1%,-19%,2%,?
O=S(=O)(NCC1CCCN(Cc2ccccc2O)C1)c1cccc2cccnc12 (stereo not drawn),0%,4%,-4%,11%,-3%,0%
Clc1ccc2c(N/N=C/c3cccc(Br)c3)ccnc2c1,?,16µM*,-59%,-47%,?,16µM*
COCCCNC(=S)N1CCN(c2nc(-c3ccc(Cl)cc3)cs2)CC1,-15%,?,-34%,-20%,-17%,18µM*
CCOC(=O)Cc1ccc(NC(=O)N2CC(CC)Oc3ccccc32)cc1 (stereo not drawn),·,16µM*,3%,1%,·,?
O=C(Nc1nc(-c2cccc([N+](=O)[O-])c2)cs1)C(c1ccccc1)c1ccccc1,-13%,?,-29%,?,-6%,?
SMILES,HT1080 IDH1KD tx,DT40 TDP1 CPT,HepG2 tox,TGFb SMAD3 inh,HT1080NT lethal,TDP1 cell noCPT
COc1ccc(CCC(=O)NNC(=O)Cn2nc(C)cc2C)cc1,9%,-19%,-1%,-10%,21%,20%
Cc1cccc(Nc2nc(-c3ccccc3)c3cc(C)ccc3n2)c1,·,?,-26%,-11%,·,?
COc1cc(OC)c(NC(=O)CC2SC(N)=NC2=O)cc1Cl (stereo not drawn),1%,-16%,12%,-1%,-1%,-19%
Cc1ccc(CNC(=O)c2nn(C)c3c2CS(=O)(=O)c2ccccc2-3)cc1,3%,16µM*,-8%,-10%,26%,?
OCC(CO)c1cnnc2ccccc12,19%,-5%,1%,-14%,2%,-12%
COc1ccc(/C=N/NC(=O)CC(=O)NCc2cccnc2)cc1,13%,-11%,14%,-21%,14%,-1%
Cc1ccc2[nH]c(=O)c(CN(CCc3ccccc3)C(c3nnnn3Cc3ccco3)C(C)C)cc2c1 (stereo not drawn),16µM*,29µM*,7%,21%,?,23µM*
CCOc1ccc(NC(=O)COc2ccc(S(=O)(=O)N3CCOCC3)cc2)cc1,18%,3.3µM*,-6%,8%,12%,?
COc1ccc(Nc2nc3c(S(=O)(=O)c4ccc(C)cc4)nnn3c3ccsc23)cc1Cl,·,0%,-12%,3%,·,-6%
O=C(Nc1cccnc1)c1ccc2nc(-c3ccccc3)c(-c3ccccc3)nc2c1,2%,23µM*,-29%,-4%,-1%,15µM*
C=CCN(C(=O)C1CC(=O)N(C2CCCC2)C1)c1nc(-c2ccc(S(C)(=O)=O)cc2)cs1 (stereo not drawn),-15%,15µM*,-27%,0%,-19%,15µM*
O=C(NC1CCCCC1)C1c2ccccc2OCC(=O)N1CCc1c[nH]c2ccccc12 (stereo not drawn),26µM*,-22%,·,·,0%,26µM*
COc1ccc(NS(=O)(=O)c2cccc(NC(=O)C34CCC(CC3)C4)c2)cc1,-23%,?,-11%,-22%,-19%,21µM*
C/C(=N\NC(=S)Nc1ccc(C)c(C)c1)c1ccc(N2CCOCC2)cc1,-2%,5.8µM*,-17%,2%,-6%,5.8µM*
Cc1ccc(S(=O)(=O)n2nc(-c3ccco3)nc2NCc2ccc(N(C)C)cc2)cc1,·,?,-9%,0%,·,23µM*

# Bioassay records deposited in PubChem by National Center for Advancing Translational Sciences (NCATS).
